Experimental data reported in PubChem BioAssay (EPA / NIEHS).
Inconclusive results are not listed. Calls of active or inactive are those of the source. The calls were made as follows, unless noted: active = hit-call score of the fitted dose curve at least 0.9, where 1 is the maximum; inconclusive = response in the unintended direction; inactive = score below 0.9.

How the values were obtained:
[1] = ATG_TAL_CIS: Attagene CIS-FACTORIAL HepG2 Assay for human TAL Basal Promoter (AID 2282966; active = hit-call score of the fitted dose curve at least 0.9, where 1 is the maximum; inactive = score below 0.9;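 also: background control endpoint measuring basal TAL promoter reporter mRNA not a specific factor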); conditions: HepG2 Attagene cis-factorial TAL promoter reporter; actives raise or lower the signal
In short: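 Human hepatoma HepG2 cells, transfected with promoter-regulated reporter units, were treated 24 h. Reporter transcript levels, measured through RT-PCR and capillary electrophoresis, were fitted for gain or loss relative to DMSO.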

[2] = ATG_VDRE_CIS: Attagene CIS-FACTORIAL HepG2 Assay for human Vitamin D Receptor Element (VDRE) (AID 2282968; active = hit-call score of the fitted dose curve at least 0.9, where 1 is the maximum; inactive = score below 0.9); conditions: HepG2 VDRE cis-reporter transcription, actives raise or lower the signal
In short: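 Transfected HepG2 reporter cells, chemical treatment 24 h. RNA isolated, cDNA amplified with reporter-specific primers, products analysed by capillary electrophoresis. Endpoint fitted in both directions versus DMSO.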

[3] = target: Nuclear receptor subfamily 1 group I member 3 (Homo sapiens) (UniProt Q14994); test: ATG_CAR_TRANS: Attagene TRANS-FACTORIAL HepG2 Assay for human Constitutive Androstane Receptor (CAR) (AID 2282969); conditions: HepG2 Attagene TRANS-FACTORIAL CAR reporter;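 also: activators raise reporter mRNA above DMSO so AC50 marks induction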
Sequence of Nuclear receptor subfamily 1 group I member 3 (Homo sapiens) (Q14994 whole entry, looked up, the tested form may be a part): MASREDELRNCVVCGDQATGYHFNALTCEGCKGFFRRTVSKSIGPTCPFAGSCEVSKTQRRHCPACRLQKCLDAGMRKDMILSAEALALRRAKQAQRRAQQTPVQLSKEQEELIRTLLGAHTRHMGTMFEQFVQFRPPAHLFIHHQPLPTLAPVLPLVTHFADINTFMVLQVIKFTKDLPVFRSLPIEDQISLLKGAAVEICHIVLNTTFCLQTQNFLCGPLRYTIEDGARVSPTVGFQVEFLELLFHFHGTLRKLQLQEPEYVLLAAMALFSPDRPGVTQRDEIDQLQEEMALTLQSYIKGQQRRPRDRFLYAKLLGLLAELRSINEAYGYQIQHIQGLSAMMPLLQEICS
In short: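 Steps: transient transfection of HepG2 with multiple GAL4-UAS reporter units; 24 h compound incubation; RNA isolation, RT-PCR, 6-FAM primer extension, HpaI digest; capillary electrophoresis. Gain-of-signal relative to DMSO negative control.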

[4] = target: X-box-binding protein 1 (Homo sapiens) (UniProt P17861); test: ATG_Xbp1_CIS: Attagene CIS-FACTORIAL HepG2 Assay for human X-box Binding Protein 1 (XBP1) (AID 2282972; active = hit-call score of the fitted dose curve at least 0.9, where 1 is the maximum; inactive = score below 0.9); conditions: HepG2 XBP1 cis-element reporter, Attagene multiplex; actives raise or lower the signal
Sequence of X-box-binding protein 1 (Homo sapiens) (P17861 whole entry, looked up): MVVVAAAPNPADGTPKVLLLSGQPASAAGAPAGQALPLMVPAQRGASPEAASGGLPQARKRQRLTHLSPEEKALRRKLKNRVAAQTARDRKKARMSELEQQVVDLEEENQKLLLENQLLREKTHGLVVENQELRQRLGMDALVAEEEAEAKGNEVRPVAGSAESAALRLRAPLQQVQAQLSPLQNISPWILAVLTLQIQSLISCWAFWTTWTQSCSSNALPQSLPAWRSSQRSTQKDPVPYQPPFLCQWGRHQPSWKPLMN
In short: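 Multiplexed cis-reporter readout in transfected HepG2 liver cells. Exposure lasted 24 hours. Activity in either direction was fitted against DMSO as negative control and baseline.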

[5] = ATG_M_19_TRANS: Attagene TRANS-FACTORIAL HepG2 Assay for M19 Transcription Factor (Internal Marker) (AID 2282974); conditions: HepG2 Attagene TRANS-FACTORIAL M19 internal marker reporter
In short: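 Background-control readout: after 24 h chemical exposure of transfected HepG2 carrying GAL4-driven reporter units, RNA was reverse-transcribed, amplified, fluorescently labeled and sized by capillary electrophoresis; gain-of-signal fit against DMSO.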

[6] = ATG_GAL4_TRANS: Attagene TRANS-FACTORIAL HepG2 Assay for GAL4 (Internal Marker) (AID 2282976); conditions: HepG2 Attagene TRANS GAL4 internal marker reporter
In short: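 Liver HepG2 line bearing multiplexed GAL4-UAS reporter constructs; 24 h chemical treatment. Transcripts were quantified as fluorescent fragments on capillary electrophoresis after RT-PCR and HpaI cut, with activity fitted upward from DMSO.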

[7] = target: Bile acid receptor (Homo sapiens) (UniProt Q96RI1); test: ATG_FXR_TRANS: Attagene TRANS-FACTORIAL HepG2 Assay for Farnesoid X Receptor (FXR) (AID 2282979); conditions: HepG2 Attagene TRANS FXR-GAL4 reporter transcription;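 also: hits raise reporter mRNA above DMSO so AC50 marks FXR activation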
Sequence of Bile acid receptor (Homo sapiens) (Q96RI1 whole entry, looked up, the tested form may be a part): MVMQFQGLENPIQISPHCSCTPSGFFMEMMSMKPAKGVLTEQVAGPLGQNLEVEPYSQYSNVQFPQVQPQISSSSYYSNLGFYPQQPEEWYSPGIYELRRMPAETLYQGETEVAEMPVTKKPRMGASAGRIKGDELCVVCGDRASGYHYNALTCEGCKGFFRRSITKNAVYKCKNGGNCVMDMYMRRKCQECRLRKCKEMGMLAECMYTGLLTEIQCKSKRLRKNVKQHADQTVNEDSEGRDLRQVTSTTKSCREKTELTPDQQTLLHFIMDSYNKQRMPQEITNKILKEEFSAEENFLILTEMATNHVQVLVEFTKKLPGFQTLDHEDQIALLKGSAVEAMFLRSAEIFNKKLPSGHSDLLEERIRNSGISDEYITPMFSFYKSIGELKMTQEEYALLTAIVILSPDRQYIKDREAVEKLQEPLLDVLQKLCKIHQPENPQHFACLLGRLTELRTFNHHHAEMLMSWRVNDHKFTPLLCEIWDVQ
In short: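 After 24 h chemical treatment of transfected HepG2 cells, GAL4-UAS reporter transcripts driven by an exogenous FXR-GAL4 fusion were measured by RT-PCR and capillary electrophoresis. Increases over DMSO were fitted.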

[8] = target: Oxysterols receptor LXR-alpha (Homo sapiens) (UniProt Q13133); test: ATG_LXRa_TRANS: Attagene TRANS-FACTORIAL HepG2 Assay for human Liver X Receptor alpha (LXRa) (AID 2282980); conditions: HepG2 Attagene TRANS reporter, LXRa transactivation
Sequence of Oxysterols receptor LXR-alpha (Homo sapiens) (Q13133 whole entry, looked up, the tested form may be a part): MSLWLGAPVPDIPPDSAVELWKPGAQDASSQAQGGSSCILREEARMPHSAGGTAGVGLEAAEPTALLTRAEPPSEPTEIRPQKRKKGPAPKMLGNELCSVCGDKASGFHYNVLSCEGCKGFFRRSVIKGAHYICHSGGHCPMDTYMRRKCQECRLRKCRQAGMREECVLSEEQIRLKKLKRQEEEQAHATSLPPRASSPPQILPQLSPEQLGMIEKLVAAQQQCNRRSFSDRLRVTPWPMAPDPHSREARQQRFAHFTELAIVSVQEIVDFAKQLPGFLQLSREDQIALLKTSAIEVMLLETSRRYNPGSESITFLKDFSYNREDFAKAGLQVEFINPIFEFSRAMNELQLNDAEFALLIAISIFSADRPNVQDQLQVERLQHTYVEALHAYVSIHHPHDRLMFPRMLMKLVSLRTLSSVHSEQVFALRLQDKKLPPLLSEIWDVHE
In short: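 In this multiplexed TRANS system, compounds act on HepG2 cells carrying GAL4-UAS reporter units and a receptor-GAL4 fusion for 24 h. Induced reporter RNA is amplified, fluorescently labelled and sized by capillary electrophoresis, with DMSO as baseline.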

[9] = target: Oxysterols receptor LXR-beta (Homo sapiens) (UniProt P55055); test: ATG_LXRb_TRANS: Attagene TRANS-FACTORIAL HepG2 Assay for human Liver X Receptor beta (LXRb) (AID 2282981); conditions: HepG2 Attagene TRANS GAL4-LXRb reporter, mRNA
Sequence of Oxysterols receptor LXR-beta (Homo sapiens) (P55055 whole entry, looked up, the tested form may be a part): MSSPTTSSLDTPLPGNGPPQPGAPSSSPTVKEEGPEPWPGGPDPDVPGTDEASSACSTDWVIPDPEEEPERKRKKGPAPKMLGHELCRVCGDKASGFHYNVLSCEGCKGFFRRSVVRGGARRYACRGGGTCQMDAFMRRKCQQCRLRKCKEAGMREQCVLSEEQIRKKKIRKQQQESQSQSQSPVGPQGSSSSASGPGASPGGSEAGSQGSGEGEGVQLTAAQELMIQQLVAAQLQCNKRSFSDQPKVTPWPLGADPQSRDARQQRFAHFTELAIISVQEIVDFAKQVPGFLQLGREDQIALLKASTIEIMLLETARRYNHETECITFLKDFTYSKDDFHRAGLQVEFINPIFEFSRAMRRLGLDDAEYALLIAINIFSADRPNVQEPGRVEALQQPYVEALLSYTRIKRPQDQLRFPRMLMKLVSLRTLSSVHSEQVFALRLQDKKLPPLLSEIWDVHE
In short: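 Liver-derived HepG2 cells transfected with Gal4-responsive reporters were dosed for 24 h. Activation was scored as rise in reporter mRNA, by RT-PCR and capillary electrophoresis, above DMSO baseline.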

[10] = target: Hepatocyte nuclear factor 4-alpha (Homo sapiens) (UniProt P41235); test: ATG_HNF4a_TRANS: Attagene TRANS-FACTORIAL HepG2 Assay for human Hepatocyte Nuclear Factor 4 alpha (HNF4a) (AID 2282982); conditions: HepG2 HNF4a transactivation reporter, mRNA readout
Sequence of Hepatocyte nuclear factor 4-alpha (Homo sapiens) (P41235 whole entry, looked up, the tested form may be a part): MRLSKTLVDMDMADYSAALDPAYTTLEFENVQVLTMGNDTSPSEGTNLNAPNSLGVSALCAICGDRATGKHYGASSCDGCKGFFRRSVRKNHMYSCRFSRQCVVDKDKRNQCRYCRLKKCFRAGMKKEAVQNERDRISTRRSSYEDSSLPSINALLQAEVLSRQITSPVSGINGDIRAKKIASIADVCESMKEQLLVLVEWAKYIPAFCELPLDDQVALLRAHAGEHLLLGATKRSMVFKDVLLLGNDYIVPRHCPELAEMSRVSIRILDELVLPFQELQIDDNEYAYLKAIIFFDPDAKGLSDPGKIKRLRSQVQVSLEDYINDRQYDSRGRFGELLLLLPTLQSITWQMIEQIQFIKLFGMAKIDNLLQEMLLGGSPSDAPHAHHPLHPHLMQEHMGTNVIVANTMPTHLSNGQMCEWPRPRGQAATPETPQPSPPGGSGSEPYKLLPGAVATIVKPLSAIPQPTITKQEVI
In short: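 Using HepG2 liver cells transfected with GAL4-UAS reporter units, chemical-induced mRNA increases were assessed after 24 hours. Fluorescent RT-PCR fragments were separated by capillary electrophoresis and compared with DMSO negative controls.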

[11] = ATG_M_06_TRANS: Attagene TRANS-FACTORIAL HepG2 Assay for M06 Transcription Factor (Internal Marker) (AID 2282983); conditions: HepG2 Attagene TRANS M06 internal marker reporter
In short: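 Multi-reporter-transfected HepG2, 24 h treatment; reporter transcripts quantified via RT-PCR, primer-extension labelling and CE. DMSO-normalized gain-of-signal fit.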

[12] = ATG_M_32_TRANS: Attagene TRANS-FACTORIAL HepG2 Assay for M32 Transcription Factor (Internal Marker) (AID 2282984); conditions: HepG2 Attagene TRANS M32 internal marker reporter
In short: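 Fluorescence-detected mRNA induction, HepG2 liver cells, 24 h after dosing. Multiple GAL4-UAS reporter units introduced by transient transfection; background-control endpoint analysed for gain of signal against DMSO.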

[13] = target: Nuclear receptor subfamily 4 group A member 2 (Homo sapiens) (UniProt P43354); test: ATG_NURR1_TRANS: Attagene TRANS-FACTORIAL HepG2 Assay for human Nuclear Receptor Related Protein 1 (NURR1) (AID 2282985); conditions: HepG2 Attagene TRANS reporter, mRNA readout
Sequence of Nuclear receptor subfamily 4 group A member 2 (Homo sapiens) (P43354 whole entry, looked up, the tested form may be a part): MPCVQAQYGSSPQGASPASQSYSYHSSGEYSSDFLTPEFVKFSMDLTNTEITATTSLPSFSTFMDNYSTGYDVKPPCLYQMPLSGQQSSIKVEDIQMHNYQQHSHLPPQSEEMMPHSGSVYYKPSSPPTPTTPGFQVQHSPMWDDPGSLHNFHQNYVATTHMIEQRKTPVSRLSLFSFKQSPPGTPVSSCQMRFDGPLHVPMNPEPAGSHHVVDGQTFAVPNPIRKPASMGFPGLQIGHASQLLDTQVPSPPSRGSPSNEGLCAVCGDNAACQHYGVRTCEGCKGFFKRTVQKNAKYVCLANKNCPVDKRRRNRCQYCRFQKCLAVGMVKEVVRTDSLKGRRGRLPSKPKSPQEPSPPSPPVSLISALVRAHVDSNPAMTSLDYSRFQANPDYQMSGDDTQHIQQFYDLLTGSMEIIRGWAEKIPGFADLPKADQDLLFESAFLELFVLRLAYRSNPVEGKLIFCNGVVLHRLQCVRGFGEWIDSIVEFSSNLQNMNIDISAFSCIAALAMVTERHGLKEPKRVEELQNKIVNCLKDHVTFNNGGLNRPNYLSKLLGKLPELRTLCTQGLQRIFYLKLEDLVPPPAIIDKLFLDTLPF
In short: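 Chimeric NR-Gal4 proteins were expressed in human HepG2 cells bearing GAL4-UAS reporter units, and induced reporter mRNA was quantified 24 h post-dosing by RT-PCR and capillary electrophoresis.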

[14] = target: Transcriptional activator Myb (Homo sapiens) (UniProt P10242); test: ATG_Myb_CIS: Attagene CIS-FACTORIAL HepG2 Assay for human Myeloblastosis (Myb) Proto-Oncogene Transcription Factor (AID 2282986; active = hit-call score of the fitted dose curve at least 0.9, where 1 is the maximum; inactive = score below 0.9); conditions: HepG2 Attagene CIS-FACTORIAL Myb reporter transcription; actives raise or lower the signal
Sequence of Transcriptional activator Myb (Homo sapiens) (P10242 whole entry, looked up): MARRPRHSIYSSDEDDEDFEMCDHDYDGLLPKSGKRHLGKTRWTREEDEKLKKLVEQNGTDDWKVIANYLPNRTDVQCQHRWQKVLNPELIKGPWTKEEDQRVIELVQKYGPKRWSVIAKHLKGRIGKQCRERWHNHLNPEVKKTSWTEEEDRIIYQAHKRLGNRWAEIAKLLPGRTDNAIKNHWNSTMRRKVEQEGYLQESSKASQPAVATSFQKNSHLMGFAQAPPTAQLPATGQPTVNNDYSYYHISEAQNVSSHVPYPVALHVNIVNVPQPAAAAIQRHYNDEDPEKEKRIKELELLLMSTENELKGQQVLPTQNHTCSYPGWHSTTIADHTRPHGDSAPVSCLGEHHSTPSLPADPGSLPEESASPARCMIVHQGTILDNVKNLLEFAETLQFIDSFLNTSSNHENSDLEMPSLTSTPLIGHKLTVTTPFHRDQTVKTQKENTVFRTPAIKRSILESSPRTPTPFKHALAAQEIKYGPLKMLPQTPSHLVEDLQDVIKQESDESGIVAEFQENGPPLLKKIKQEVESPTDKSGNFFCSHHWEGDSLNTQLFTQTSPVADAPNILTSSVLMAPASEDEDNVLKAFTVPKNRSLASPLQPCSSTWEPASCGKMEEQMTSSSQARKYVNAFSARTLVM
In short: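 Reporter mRNA is quantified by RT-PCR and capillary electrophoresis 24 h after dosing HepG2 cells transfected with cis-regulated reporter units, which track endogenous transcription factor activity. Gain and loss of signal are fitted versus DMSO baseline.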

[15] = target: Nuclear respiratory factor 1 (Homo sapiens) (UniProt Q16656); test: ATG_NRF1_CIS: Attagene CIS-FACTORIAL HepG2 Assay for human Nuclear Respiratory Factor 1 (NRF1) Orphan Gene (AID 2282987; active = hit-call score of the fitted dose curve at least 0.9, where 1 is the maximum; inactive = score below 0.9); conditions: HepG2 NRF1 cis-element reporter, Attagene multiplex; actives raise or lower the signal
Sequence of Nuclear respiratory factor 1 (Homo sapiens) (Q16656 whole entry, looked up): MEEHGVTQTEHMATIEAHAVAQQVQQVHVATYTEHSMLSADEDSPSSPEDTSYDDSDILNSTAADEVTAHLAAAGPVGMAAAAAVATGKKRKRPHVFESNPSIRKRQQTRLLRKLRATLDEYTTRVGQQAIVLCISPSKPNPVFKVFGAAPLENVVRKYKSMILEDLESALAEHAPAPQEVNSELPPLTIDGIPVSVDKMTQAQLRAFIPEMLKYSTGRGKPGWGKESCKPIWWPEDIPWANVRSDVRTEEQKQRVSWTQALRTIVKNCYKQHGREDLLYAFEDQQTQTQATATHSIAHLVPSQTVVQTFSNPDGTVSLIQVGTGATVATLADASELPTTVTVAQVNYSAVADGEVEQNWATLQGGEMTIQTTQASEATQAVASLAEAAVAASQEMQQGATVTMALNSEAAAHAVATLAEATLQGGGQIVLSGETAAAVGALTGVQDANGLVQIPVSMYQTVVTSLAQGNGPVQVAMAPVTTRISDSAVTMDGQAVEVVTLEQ
In short: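 Endogenous NRF1-driven reporter transcription in transfected HepG2 cells after 24 h treatment. Readout: RT-PCR products, 6-FAM labelled and resolved by capillary electrophoresis; changes fitted both directions relative to DMSO.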

[16] = ATG_TGFb_CIS: Attagene CIS-FACTORIAL HepG2 Assay for human Transforming Growth Factor (TGF) (AID 2282967; active = hit-call score of the fitted dose curve at least 0.9, where 1 is the maximum; inactive = score below 0.9); conditions: HepG2 Attagene CIS TGFb reporter, mRNA transcription; actives raise or lower the signal
In short: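 Readout: fluorescently labeled reporter cDNA fragments resolved by capillary electrophoresis after RT-PCR. Transfected HepG2 cells dosed for 24 h; endogenous TF activity at TGFB1-linked cis element; gain or loss fitted relative to DMSO.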

[17] = target: Glucocorticoid receptor (Homo sapiens) (UniProt P04150); test: ATG_GR_TRANS: Attagene TRANS-FACTORIAL HepG2 Assay for human Glucocorticoid Receptor (GR) (AID 2282978); conditions: HepG2 Attagene TRANS GR reporter, mRNA transcription;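 also: activators score as hits since higher reporter transcript over DMSO is fitted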
Sequence of Glucocorticoid receptor (Homo sapiens) (P04150 whole entry, looked up, the tested form may be a part): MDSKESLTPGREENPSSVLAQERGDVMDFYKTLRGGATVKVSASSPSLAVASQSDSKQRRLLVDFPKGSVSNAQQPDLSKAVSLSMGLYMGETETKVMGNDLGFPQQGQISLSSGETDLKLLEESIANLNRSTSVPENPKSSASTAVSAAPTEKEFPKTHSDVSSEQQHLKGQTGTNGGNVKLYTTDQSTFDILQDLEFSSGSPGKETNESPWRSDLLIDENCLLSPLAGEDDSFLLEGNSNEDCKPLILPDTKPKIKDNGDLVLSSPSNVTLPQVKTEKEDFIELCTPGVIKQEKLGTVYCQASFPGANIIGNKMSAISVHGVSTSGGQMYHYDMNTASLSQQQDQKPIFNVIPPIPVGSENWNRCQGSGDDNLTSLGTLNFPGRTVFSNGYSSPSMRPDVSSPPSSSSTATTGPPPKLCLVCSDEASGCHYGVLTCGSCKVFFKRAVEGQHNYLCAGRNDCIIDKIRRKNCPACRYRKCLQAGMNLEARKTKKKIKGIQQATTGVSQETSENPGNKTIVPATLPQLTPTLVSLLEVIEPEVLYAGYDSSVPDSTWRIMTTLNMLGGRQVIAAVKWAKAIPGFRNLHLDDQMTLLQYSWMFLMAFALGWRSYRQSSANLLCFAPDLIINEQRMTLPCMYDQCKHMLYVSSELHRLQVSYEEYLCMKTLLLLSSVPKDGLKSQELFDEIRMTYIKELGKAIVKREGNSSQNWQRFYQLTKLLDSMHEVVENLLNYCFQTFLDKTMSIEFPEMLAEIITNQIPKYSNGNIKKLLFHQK
In short: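 Readout is reporter transcript from a chimeric GR-Gal4 acting on GAL4-UAS in transfected human HepG2 liver cells after 24 h exposure, quantified by RT-PCR and capillary electrophoresis. Activation fitted upward against DMSO.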

[18] = target: Steroid hormone receptor ERR1 (Homo sapiens) (UniProt P11474); test: ATG_ERRa_TRANS: Attagene TRANS-FACTORIAL HepG2 Assay for human Estrogen-Related Receptor alpha (ERRa) (AID 2282971); conditions: HepG2 Attagene TRANS reporter, ERRa transactivation
In short: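 Signal gain relative to DMSO for an ERRa-Gal4 chimeric receptor, read as reporter mRNA by RT-PCR/capillary electrophoresis. Human HepG2 liver cells, transient multiplex reporter transfection, 24 h chemical exposure.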

With `c1ccc(CCc2ccccc2)cc1` the outcome [1] was “inactive”, the outcome [2] was “inactive” and the outcome [3] was “inactive”. For the same compound, the outcome [4] was “inactive”, the outcome [5] was “inactive” and the outcome [6] was “inactive”. For the same compound, the outcome [7] was “inactive”, the outcome [8] was “inactive” and the outcome [9] was “inactive”. The outcome [10] was “inactive”, the outcome [11] was “inactive” and the outcome [12] was “inactive”. The outcome [13] was “inactive”, the outcome [14] was “inactive” and the outcome [15] was “inactive”.
For `Cc1c(OCC(F)(F)F)ccnc1CS(=O)c1nc2ccccc2[nH]1` (centres undefined), the outcome [1] was “inactive”, the outcome [16] was “inactive” and the outcome [4] was “inactive”. The outcome [17] was “inactive”, the outcome [7] was “inactive” and the outcome [9] was “inactive”. The outcome [11] was “inactive”, the outcome [12] was “inactive” and the AC50 [13] was 36.7 µM (active). For the same compound, the outcome [14] was “inactive” and the AC50 [15] was 128 µM (active).
In the case of `CN(C)CCOC(C)(c1ccccc1)c1ccccn1` (centres undefined), the outcome [1] is reported as “inactive”, the outcome [2] is reported as “inactive” and the outcome [3] is reported as “inactive”. For the same compound, the outcome [4] was “inactive”, the outcome [5] was “inactive” and the outcome [6] was “inactive”. For the same compound, the outcome [7] was “inactive”, the outcome [8] was “inactive” and the outcome [9] was “inactive”. The outcome [11] was “inactive”, the outcome [12] was “inactive” and the outcome [14] was “inactive”. For the same compound, the outcome [15] was “inactive”.
With `O=C(Nc1ccc2c(c1)Cc1ccccc1-2)C(F)(F)F` the outcome [1] was “inactive”, the AC50 [2] was 30.5 µM (active) and the outcome [3] was “inactive”. The outcome [4] was “inactive”, the outcome [6] was “inactive” and the outcome [17] was “inactive”. The outcome [7] was “inactive”, the outcome [8] was “inactive” and the outcome [9] was “inactive”. For the same compound, the outcome [10] was “inactive”, the outcome [11] was “inactive” and the outcome [12] was “inactive”. For the same compound, the outcome [13] was “inactive”, the outcome [14] was “inactive” and the outcome [15] was “inactive”.
With `CC(=O)OCCCc1ccccc1` the outcome [1] was “inactive”, the outcome [18] was “inactive” and the outcome [4] was “inactive”. The outcome [5] was “inactive”, the outcome [6] was “inactive” and the outcome [8] was “inactive”. For the same compound, the outcome [9] was “inactive”, the outcome [12] was “inactive” and the outcome [14] was “inactive”. For the same compound, the outcome [15] was “inactive”.
With `ClC(c1ccccc1)(c1ccccc1)c1ccccc1` the outcome [1] was “inactive”, the AC50 [2] was 5.98 µM (active) and the outcome [3] was “inactive”. The outcome [4] was “inactive”, the outcome [6] was “inactive” and the outcome [17] was “inactive”. The outcome [7] was “inactive”, the outcome [11] was “inactive” and the outcome [13] was “inactive”. For the same compound, the outcome [14] was “inactive” and the outcome [15] was “inactive”.
For `C=CC(=O)OCCCC`, the outcome [1] was “inactive”, the outcome [2] was “inactive” and the outcome [3] was “inactive”. The outcome [4] was “inactive”, the outcome [5] was “inactive” and the outcome [8] was “inactive”. The outcome [9] was “inactive”, the outcome [12] was “inactive” and the outcome [14] was “inactive”. The outcome [15] was “inactive”.
In the case of `O=C(O)c1cccnc1C(=O)O`, the outcome [1] is reported as “inactive”, the outcome [4] is reported as “inactive” and the outcome [5] is reported as “inactive”. The outcome [10] was “inactive”, the outcome [12] was “inactive” and the outcome [14] was “inactive”. For the same compound, the outcome [15] was “inactive”.
For `C=CCOC(=O)CCCCCC`, the outcome [1] was “inactive”, the outcome [2] was “inactive” and the outcome [3] was “inactive”. For the same compound, the outcome [4] was “inactive”, the outcome [5] was “inactive” and the outcome [17] was “inactive”. The outcome [10] was “inactive”, the outcome [11] was “inactive” and the outcome [12] was “inactive”. For the same compound, the outcome [13] was “inactive”, the outcome [14] was “inactive” and the outcome [15] was “inactive”.
For `OC[C@H]1O[C@@H]2O[C@H]3[C@H](O)[C@@H](O)[C@@H](O[C@H]4[C@H](O)[C@@H](O)[C@@H](O[C@H]5[C@H](O)[C@@H](O)[C@@H](O[C@H]6[C@H](O)[C@@H](O)[C@@H](O[C@H]7[C@H](O)[C@@H](O)[C@@H](O[C@H]8[C@H](O)[C@@H](O)[C@@H](O[C@H]9[C@H](O)[C@@H](O)[C@@H](O[C@H]1[C@H](O)[C@H]2O)O[C@@H]9CO)O[C@@H]8CO)O[C@@H]7CO)O[C@@H]6CO)O[C@@H]5CO)O[C@@H]4CO)O[C@@H]3CO`, the outcome [16] was “inactive”, the outcome [2] was “inactive” and the outcome [3] was “inactive”. For the same compound, the outcome [18] was “inactive”, the outcome [4] was “inactive” and the outcome [5] was “inactive”. The outcome [6] was “inactive”, the outcome [10] was “inactive” and the outcome [14] was “inactive”. The outcome [15] was “inactive”.
